# Screens deposited in PubChem BioAssay by National Center for Advancing Translational Sciences (NCATS).
# VP16 counter = inhibits Gal4-VP16 luciferase reporter, ROR gamma counter-screen; 310,000 compounds, 3.5% hits; AID 2546; Potency, µM (doses to about 53.6 µM), without a hit: at the top dose activity, negative = inhibition, hits mostly inhibitors; Drosophila S2 Gal4-VP16 UAS-luciferase, luminescence, 20 h;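 note: Gal4-VP16 expression switched on by copper sulfate through the metallothionein promoter; % is set by controls: 0 for no effect and ±100 for the full control effect; nearly all actives have a fitted effect of over 50% in size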
# RORg inh = inhibitors of mouse ROR gamma transcriptional activity; AID 2551; 310,000 compounds, 5.4% hits; Potency, µM (top dose mostly 53.6 µM), for inactives: at the highest dose activity change, negative = inhibition, hits mostly inhibitors; P51450; Drosophila S2 Gal4-RORgamma UAS-luciferase reporter, 20 h; note: % is set by controls: 0 for no effect and ±100 for the full control effect; nearly all actives have a fitted effect of over 60% in size
# Target sequence (P51450 whole entry, looked up, the tested form may be a part): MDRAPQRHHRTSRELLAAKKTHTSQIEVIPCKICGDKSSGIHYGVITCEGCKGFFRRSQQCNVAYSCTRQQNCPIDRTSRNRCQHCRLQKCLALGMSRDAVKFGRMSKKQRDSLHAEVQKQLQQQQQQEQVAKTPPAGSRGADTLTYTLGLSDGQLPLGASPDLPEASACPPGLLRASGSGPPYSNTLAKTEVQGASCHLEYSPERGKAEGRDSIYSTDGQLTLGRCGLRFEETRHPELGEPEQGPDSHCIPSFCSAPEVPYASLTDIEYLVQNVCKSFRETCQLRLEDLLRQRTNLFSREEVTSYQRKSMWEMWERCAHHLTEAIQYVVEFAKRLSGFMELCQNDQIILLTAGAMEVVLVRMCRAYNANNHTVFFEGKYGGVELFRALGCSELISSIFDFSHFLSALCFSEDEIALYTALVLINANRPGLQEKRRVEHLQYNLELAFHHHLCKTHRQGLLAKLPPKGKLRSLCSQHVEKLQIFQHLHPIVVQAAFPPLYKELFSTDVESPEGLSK
#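 Drosophila Schneider cells stably carrying a metallothionein-driven Gal4 DBD–ROR gamma fusion and a UAS-Photinus luciferase reporter were exposed to compound for 1 hr, then induced with copper sulfate (700 uM final) for 20 hr at ambient temperature before luminescence reading.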
# TGFb SMAD3 inh = inhibitors of TGF-b signaling. HepG2 CAGA-GFP TGF-b/SMAD3 reporter, GFP fluorescence, 18 h; TGF-beta stimulated, 500 pg/mL final. Potency, µM (doses to about 46.1 µM), without a hit: top-dose activity, negative = inhibition, actives largely listed as inhibitors. 410,000 compounds, 1.2% hits. AID 588855; note: % is set by controls: 0 for no effect and ±100 for the full control effect; nearly all actives have a fitted effect of over 65% in size
#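 HEPG2 CAGA-GFP reporter cells (1000/well, DMEM with 1% FBS) received compounds, then recombinant TGF-beta at 500 pg/mL final for 18 hours at 37 degrees C. Per-cell GFP summed per well was normalised to unstimulated and stimulated DMSO controls before curve fitting.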
# HepG2 tox = HepG2 cytotoxicity, counter-screen for TGF-b inhibitors; 410,000 compounds, 0.76% hits; HepG2 CAGA-GFP viability, ATP luminescence, 18 h; AID 588856; Potency, µM (doses to about 46.1 µM), for the others: at the top dose activity change, negative = cytotoxicity, usual class: cytotoxic
#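 CellTiter-Glo luminescence gave cytotoxicity after 18 hours at 37 degrees C. The cells were HepG2 CAGA-GFP in 1% FBS DMEM, stimulated with 500 pg/mL TGF-beta after compound addition. %Activity was normalised to no-cell wells (complete cell-killing) and DMSO (no toxicity), and curves were fitted and classified.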
# ATXN2 expr inh = ATXN2 expression inhibition. AID 1745845. HEK-293 ATXN2-luciferase reporter, luminescence, 24 h. 360,000 compounds, 0.72% hits. Potency, µM (doses to about 57 µM), for inactives: top-dose activity change, negative = inhibition, hits mostly inhibitors; note: % is set by controls: 0 for no effect and ±100 for the full control effect; nearly all actives have a fitted effect of over 55% in size
#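 qHTS (up to 57 uM final) was run with 24 h compound exposure of reporter cells at 37 °C. Each well was multiplexed: SteadyGlo luminescence measured ATXN2-luciferase expression after a fluorogenic Gly-Phe-AFC viability readout (25 uM final).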
# ATXN viability = reduces viability in counter-screen for ATXN expression inhibitors | Potency, µM (doses to about 56.7 µM), hits mostly cytotoxic | 400,000 compounds, 0.49% hits | AID 651635 | S2 cells (HEK-293 line with an ATXN2-luciferase reporter) viability, CellTiter-Fluor protease fluorescence, 24 h; note: nearly all actives have a fitted effect of over 40% in size
# * marks the source's active call; other numbers are inactive results; i = inactive; ? = inconclusive; · = no result shown; ! = not active in a repeat; [ ] = another dose, or the depositor's remark. A selection: hits, their analogues and other compounds. The true share with any hit is near 6.3%. Calls come from the whole dose curve; as a rule, active = well fitted curve in the direction sought with a large enough effect; inconclusive = small, poorly fitted or top-dose-only effect, or another doubt; inactive = no such curve, though single readings can be large; an effect the other way counts as inactive or inconclusive. Potency is the fitted concentration of half-maximal effect.
SMILES,VP16 counter,RORg inh,TGFb SMAD3 inh,HepG2 tox,ATXN2 expr inh,ATXN viability
CNC(=O)/C(C#N)=C/c1ccc(-c2ccccc2[N+](=O)[O-])o1,16%,16%,0%,-11%,16%,i
O=C(COC(=O)c1n[nH]c2ccccc12)Nc1cccc(S(=O)(=O)N2CCOCC2)c1,-1%[10 µM],?,-11%,3%,-5%,i
CCc1cc(=O)n2[nH]c(C)c(-c3ccc(OC)cc3)c2n1,-6%,9%,11%,3%,·,i
COc1cccc(/C=N/n2c(C3CCCCC3)n[nH]c2=S)c1O,13µM*,10µM*,-28%,-31%,-21%,i
CCOCCCNC(=O)c1ccc(Cn2c(=O)c3cccn3c3cccnc32)cc1,·,·,?,8%,·,·
CN1CCN(C(=O)C2CCCCC2)CC1,4%,20%,·,·,7%,i
NC(N)=NN=C(c1ccc(F)cc1)c1ccc(C(F)(F)F)cc1,·,·,10µM*,-109%,?,·
Cc1cc(C)c(NC(=O)Nc2ccc3c(c2)OCO3)c(C)c1,-16%,32%,0%,-1%,40%,i
CCC(C)Nc1c2c(nc3c(-c4ccccc4)c(C)nn13)CCC2 (centres undefined),-12%,10µM*,?,-3%,-34%,i
O=S(=O)(Oc1ccccc1)c1ccc(Cl)c(Cl)c1,·,·,-1%,-8%,-3%,i
COc1ccc(C(=O)C=CNNC(=O)c2ccc(Cl)cc2)cc1,?,-4%[1.91 µM],13µM*,-31%,?,?
COc1cc(=O)n2c(c1C(=O)NC(C)c1ccco1)CCN(Cc1ccc3nsnc3c1)CC2 (centres undefined),·,·,·,·,·,i
CC(C(=O)Nc1ccccn1)(c1ccccc1)c1ccccc1,-1%,19%,-3%,3%,-7%,i
Cc1cccc(OCC(=O)Nc2ccccc2OCc2cc(=O)n3ccccc3n2)c1,·,·,5%,0%,·,·
CC1=CC(=O)C=C(C)C1=NOc1ccccc1[N+](=O)[O-],?,10µM*,2%,5%,-1%,i
COc1ccc(-c2cn(Cc3ccc(C(=O)c4ccccc4)cc3)nn2)cc1,?,?,10µM*,-30%,24%,?
COc1ccc(CC(=O)Nc2cccc(S(=O)(=O)N3CCOCC3)c2)cc1OC,·,·,-19%,-4%,-31%,i
CCn1c(=N)n(CC(=O)C23CC4CC(CC(C4)C2)C3)c2ccccc21,8.9µM*,4µM*,6%,-9%,-13%,i
CCn1ccc(C(=O)Nc2ncc(C)s2)n1,?,11µM*,-13%,0%,-19%,i
C[C@@H]1CN([C@@H](C)CO)C(=O)c2cc(Br)cnc2O[C@@H]1CN(C)Cc1ccc(Oc2ccccc2)cc1,·,·,?,-35%,-38%,25µM*
CCN(CC)c1ccc(-c2nn3c(-c4ccccc4OC)nnc3s2)cc1,14µM*,?,?,-46%,?,?
CNC(=O)N(O)C1N(/N=C/c2ccc(SC)cc2)C(=S)SC1(C)C (centres undefined),-12%,-14%,0%,-18%,-10%,i
Cc1ccc(C)c(N2CCN(CCCNC(=O)c3ccc4nc(CCc5ccccc5)oc4c3)CC2)c1,·,·,-14%,-13%,·,·
COc1ccc(/C=N/NC(=O)c2ccc(Br)cc2)c(OC)c1,-16%,11µM*,5%,-11%,0%,i
CCCCS(=O)(=O)c1oc(-c2ccc(F)cc2)nc1S(=O)(=O)c1ccc(C)cc1,·,·,4.5µM*,3.5µM*,·,·
SMILES,VP16 counter,RORg inh,TGFb SMAD3 inh,HepG2 tox,ATXN2 expr inh,ATXN viability
CCCc1cc(=O)[nH]c(N/N=C/C=C\c2ccccc2)n1,4%[10 µM],7.1µM*,10%,4%,8%[11.3 µM],i
COc1ccc(C2c3ccc4ccccc4c3Oc3ncn(CCCO)c(=N)c32)cc1OC (centres undefined),-21%,-20%,11µM*,-120%,?,?
Cc1ccc(N2CCN(C(=S)Nc3ccccc3)CC2)cc1,?,6.3µM*,-15%,-2%,·,i
c1coc(CNc2ncnc3c2[nH]c2ccccc23)c1,·,·,-26%,-53%,·,·
CCOc1cc(NC(=S)Nc2cccc(C)c2)c(OCC)cc1NC(=O)CC(C)C,20µM*,6.3µM*,23%,-2%,-13%,i
CC(=O)Nc1cccc(OCC(=O)Nc2sccc2C(N)=O)c1,3%,10%,-3%,3%,1%,i
CSc1ccc2nnc(-c3ccc(C)cc3)n2n1,·,·,5%,-2%,·,·
COc1ccc(C(C(=O)NCc2ccccc2)N(C(=O)Cn2nnc3ccccc32)c2ccc(OC)cc2)cc1 (centres undefined),·,·,-25%,-25%,·,·
Cc1nn(CCc2n[nH]c(=S)n2C2CCCCC2)c(C)c1Br,?,5.6µM*,-24%,7%,1%,i
Cc1ccc(C(=O)CC(=O)c2cccc(F)c2)c(O)c1,?,11µM*,-5%,-30%,-18%,?
Nc1ncc([N+](=O)[O-])c(N2CCCCCC2)n1,-22%,11µM*,-12%,7.1µM*,5%,i
COc1cccc(-c2nnc(SCC(=O)OC(C)C)n2Cc2ccco2)c1,0%,-23%,2%,1%,11%,i
COc1ccc(C2c3c(n(C)c4ccccc34)C(=O)N2CC(=O)Nc2ccccc2F)cc1 (centres undefined),·,·,0%,-32%,·,·
CCn1nnc(NC(=O)c2ccc(C(C)(C)C)cc2)n1,13µM*,13µM*,3%,-9%,12%,?
COc1cccc(CNc2cc(C)nc3nc(-c4ccc(C)cc4)nn23)c1,·,·,4%,-30%,4%,i
CC1=CC(=O)c2ccccc2C1=O,7.9µM*,11µM*!,?,16µM*!,24µM*!,i
COc1cc(/C=C(\C#N)C(=O)NC2CCCCC2C)ccc1OS(=O)(=O)c1ccc(C)cc1 (centres undefined),11µM*,?,20µM*,-83%,-12%,i
COc1cc2nc(SCc3ccc(Cl)cc3Cl)n(Cc3cccs3)c(=N)c2cc1OC,16µM*,?,-11%,-4%,-1%,?
Cc1ccc(-n2c(-c3ccccc3)nsc2=NC#N)cc1,·,·,0%,1%,·,·
CC/C(=N\NC(=O)c1ccc(-c2ccccc2)cc1)C12CC3CC(CC(C3)C1)C2,?,22µM*,-12%,-25%,-21%,i
Cc1ncsc1CCC(=O)N1CCCC(c2nc(-c3ccncc3)ncc2-c2ccccc2)C1 (centres undefined),·,·,·,·,·,i
Cc1cccc(C(=O)NC(=S)NCc2cccnc2)c1,?,16µM*,0%,3%,3%,i
